Among the data in PubChem BioAssay AID463173 (ICCB-Longwood Screening Facility, Harvard Medical School, 2010) are survival values, retold here.

Out of some 52,000 compounds screened, about 4,300 (8.3%) were called active. No stated cut-off is given here; in the data, active means survival mostly below about 52% (no sharp cut-off); inactive means mostly above about 56%. Shown is part of a subset that was picked to be rich in actives.

For the test, the system named is DeltatarO mutant. Description: growth inhibition of S. aureus wild type versus tarO mutant, primary screen, teichoic acid synthesis inhibitors, RN4220, OD600 (AID 463173). To be noted: OD600, 18 h, stronger effect = lower value, screened at 18.75 µg/mL (by protocol).
For `Cc1ccc(CCNC(=O)c2cc3c(s2)-c2ccccc2OC3)cc1`, the survival was 82% (inactive).

For the molecule `Cc1ccc(-c2nnc(Nc3cccc(O)c3)c3ccccc23)cc1S(=O)(=O)N1CCOCC1`, the survival was 78% (inactive).

For `CN(C)S(=O)(=O)c1ccc2c(c1)N(CC(=O)NCc1ccccc1)C(=O)C1CCCCN21` (centres undefined), the survival was 67% (inactive).

`CCS(=O)(=O)N1CC(=O)N(c2ccc(Cl)cc2)C(C)(C(=O)NC2CCCCC2)C1` (centres undefined): the survival was 96% (inactive).

Regarding `CCOC(=O)C(C)Sc1nc(-c2ccccc2Cl)cc(-c2ccccc2)c1C#N` (centres undefined), the survival is 64% (inactive).

Take `Cc1ccc(Nc2nc3ccccc3c3nncn23)cc1C`: the survival was -4% (active).

As to `O=C(CSc1nc(=O)n(CCN2CCOCC2)c2c1CCC2)Nc1ccc(F)cc1F`, the survival is 124% (inactive).

Take `CN(C)c1cccc(C(=O)Nc2nc3ccc(S(=O)(=O)N4CCCC4)cc3s2)c1`: the survival is 135% (inactive).

As to `COc1ccc(NC(=O)c2sc3nc(C)c(C(=O)Nc4ccc(Cl)cc4)c(-c4ccc(Br)cc4)c3c2N)cc1`, the survival was 57% (inactive).

For the molecule `Cc1ccc(CCNC(=O)c2c(C)oc3nc(C)nc(N4CCOCC4)c23)cc1`, the survival is 106% (inactive).

On to `CC(=O)c1cc2c(cc1N/C(=N/S(=O)(=O)c1ccccc1)c1ccc(Cl)cc1)OCO2`, for which the survival was 0% (active).

Regarding `CCCN1C(C(=O)c2ccccc2)=C(OC(=O)COc2ccc(C)cc2)c2ccccc2S1(=O)=O`, the survival is 19% (active).

As to `COc1ccc(N2CCN(C(=O)c3ccc4c(c3)N(Cc3cccc(Cl)c3)C(=O)c3ccccc3S4(=O)=O)CC2)cc1`, the survival was 83% (inactive).

Take `COc1cc(CNC(=O)c2cnc3c(-c4cccc(C)c4)c(C)nn3c2C)cc(OC)c1OC`: the survival is 68% (inactive).

With `COc1cccc(Cn2c(=O)n(CCc3ccccc3)c(=O)c3c2c2cc(OC)ccc2n3C)c1`, the survival is 81% (inactive).

Regarding `COc1cccc(CNC(=O)C2CCC(CNS(=O)(=O)c3ccc(Br)s3)CC2)c1` (centres undefined), the survival was 71% (inactive).

Consider `O=C(Nc1ccc(F)c(F)c1)C(c1ccccc1)N1Cc2ccccc2C1=O` (centres undefined), for which the survival was 102% (inactive).

Turning to `CCN(Cc1ccccc1)C(=O)c1cc2c(s1)-c1c(C)cccc1OC2`, the survival is 55% (active).

As for `Cc1cccc(N2CCN(C(=O)C3CCCN(C(=O)c4cc5sccc5n4C)C3)CC2)c1C` (centres undefined), the survival was 53% (active).

For `O=C(NCCC1=CCCCC1)C1CCN(C(=O)N2CCOc3ccccc32)CC1`, the survival is 72% (inactive).

In the case of `Cc1n[nH]c(C)c1S(=O)(=O)N(CC(=O)NCc1ccccc1Cl)c1ccc(C(C)C)cc1`, the survival was 52% (inactive).

Turning to `CCc1cccc(C)c1NC(=O)CN1C(=O)c2c(c3ccccc3n2C)C1c1ccc(OC)cc1` (centres undefined), the survival is 83% (inactive).

Take `Cc1ccc2nc(N3CCN(c4cccc(Cl)c4)CC3)c(-n3nc(C)cc3C)nc2c1`: the survival was 0% (active).

As to `COc1cc(C(=O)Nc2nnc(S(=O)(=O)N(C)c3ccccc3)s2)cc(OC)c1OC`, the survival is 40% (active).

As for `Cc1ccc(S(=O)(=O)c2nc(-c3cccs3)oc2N2CCC(C)CC2)cc1`, the survival is 8% (active).

For `Cc1c(NC(=O)c2cc(-c3cccc(Cl)c3)on2)c(=O)n(-c2ccccc2)n1C`, the survival is 55% (inactive).

On to `O=C(NCCc1csc2nc(-c3ccccc3F)nn12)C(=O)Nc1cc(F)ccc1F`, for which the survival is 79% (inactive).

In the case of `COC(=O)c1cc2sccc2n1Cc1nc(-c2ccc(C)cc2)oc1C`, the survival is 28% (active).

Regarding `COCc1cc(C)nc2c1C(=O)NC(c1ccc(Br)cc1)N2Cc1ccccc1` (centres undefined), the survival was 69% (inactive).

Turning to `N#C/C(=C\c1cn(Cc2ccc(C#N)cc2)c2ccccc12)C(=O)NCc1ccco1`, the survival was 67% (inactive).

`COc1ccc(-c2cc(C(F)(F)F)nc(SCC(=O)N(C)Cc3ccccc3)n2)cc1OC`: the survival was 33% (active).

On to `CCCC(=O)Nc1nnc(S(=O)(=O)N(C)c2ccccc2)s1`, for which the survival is 108% (inactive).

For `COC(=O)c1ccc(Cl)cc1NC(=O)NCCc1c(C)nn(C)c1C`, the survival was 81% (inactive).

`O=C(NC(=O)c1ccccc1)Nc1ccc(-n2nc(C(F)(F)F)cc2C(F)(F)F)cc1`: the survival was 173% (inactive).

As to `Cc1oc(-c2cccc(Cl)c2)nc1CN1CCCC(C(=O)NCc2ccc(F)cc2)C1` (centres undefined), the survival is 52% (inactive).

With `Cc1[nH]c2ccc(-c3nnc(SCC(=O)N4CCc5ccccc54)o3)cc2c1C`, the survival was 84% (inactive).

For `Cc1ccc(S(=O)(=O)c2nnn(CC(=O)Nc3ccccc3C)c2N)cc1C`, the survival is 91% (inactive).

Regarding `Cc1ccc(NC(=O)Nc2ccc3snnc3c2)cc1C`, the survival is 66% (inactive).

In the case of `Cc1cccn2c(=O)c(C(=O)NCCc3ccc(S(N)(=O)=O)cc3)c(O)nc12`, the survival is 51% (inactive).

For the molecule `CCCCN(C)C(=O)CN1C(=O)CCn2nc(-c3cn(C)c4ccccc34)cc21`, the survival was 117% (inactive).

For `CCCCc1nc2ccccc2c(C(=O)O)c1C`, the survival was 75% (inactive).

`O=C(Nc1ccc(Cl)cc1)C1CCN(S(=O)(=O)c2ccc(Br)s2)CC1`: the survival is 47% (active).

For `CCN(CC)CCSc1nc2ccc(OC)cc2[nH]1`, the survival was 70% (active).

`CCOC(=O)c1ccc(NC(=O)NCCOCCn2c(=O)oc3ccccc32)cc1`: the survival was 77% (inactive).

For the molecule `O=C(Cc1csc2ccccc12)NCc1cccc(Br)c1`, the survival was 84% (inactive).

As for `C#CCOc1ccc(-c2nnc(Nc3cccc(C)c3)c3ccccc23)cc1`, the survival was 31% (active).

As to `NC(=O)CSc1nc(-c2ccccc2)nc2c1CCCC2`, the survival was 88% (inactive).

For the molecule `Cc1cc2ccccc2n1-c1ccc(C(=O)N2CCC(C(=O)NCc3ccc(F)cc3)CC2)s1`, the survival is 6% (active).

As to `CCc1ccccc1N=C1SCC(=O)N1C`, the survival was 88% (inactive).

With `COc1cccc(N2CC(NC(=O)C3CC3)CC2=O)c1` (centres undefined), the survival was 105% (inactive).

On to `Cc1nc2c(c(C)nn2-c2ccccc2)c(C)c1CCC(=O)NCc1ccccc1`, for which the survival is 70% (inactive).

Turning to `COc1cc(C(CC(=O)Nc2ccc(C)c(F)c2)N2Cc3ccccc3C2=O)cc(OC)c1OC` (centres undefined), the survival was 93% (inactive).

As for `COc1cccc(CNC(=O)CCc2c(C)c3cc4c(C)coc4c(C)c3oc2=O)c1`, the survival was 55% (inactive).

Take `Cc1ccc(Cl)cc1NC(=O)/C(C#N)=C/c1c(C)n(Cc2ccccc2)c2ccccc12`: the survival is 95% (inactive).

As for `COc1ccc(Cn2c(=O)c3cccnc3n(CC(=O)Nc3c(C)cc(C)cc3C)c2=O)cc1`, the survival was 87% (inactive).

As for `CC1=C(c2ccc(C)cc2)S(=O)(=O)NC1=NCCCN1CCN(c2ccccc2F)CC1`, the survival is 74% (inactive).

`CCc1nc2ccccc2n1CCCCOc1cccc(C)c1`: the survival was -2% (active).

Consider `O=C(Nc1cnn(C23CC4CC(CC(C4)C2)C3)c1)c1cc(-c2ccccc2)on1`, for which the survival was 101% (inactive).

As for `Cc1cccc(-c2nc(N3CCN(c4ccc(F)cc4)CC3)c3ccccc3n2)c1`, the survival is 54% (inactive).

As to `CCOc1ccc(-n2cc(C(=O)Nc3ccccc3OCC)c3cc(OC)c(OC)cc3c2=O)cc1`, the survival is 61% (inactive).

On to `O=C(/C=C/c1ccco1)NC(=S)Nc1ccccc1O`, for which the survival is 100% (inactive).

As to `Cc1cccc(C)c1OCc1nc2c3cnn(-c4cccc(F)c4)c3ncn2n1`, the survival is 78% (inactive).

For `Cc1ccc(Cl)cc1N1CCN(C(=O)c2c(C)oc3ncnc(N4CCCCC4)c23)CC1`, the survival is -4% (active).

In the case of `COc1cc(NC(=O)CN(C)S(=O)(=O)c2ccc3c(c2)CCCC(=O)N3)cc(OC)c1OC`, the survival is 70% (inactive).

Regarding `COc1ccccc1C(=O)c1cn(CC(=O)Nc2ccccc2F)c2nc(C)ccc2c1=O`, the survival was 71% (inactive).

Regarding `COc1ccc(Br)cc1CNC(=O)CCSCc1ccc(C)cc1`, the survival is 81% (inactive).

As to `Cc1nn(-c2ccccc2)c(-n2cccc2)c1C(=O)NCCCN1CCN(c2ccccc2F)CC1`, the survival was 63% (inactive).

As for `Cc1ccc2c(c1)cc1c(=O)n(Cc3cccc(Cl)c3)nc(C)n12`, the survival was 89% (inactive).

As to `COc1cc2c(cc1NC(=O)COc1ccc(Br)c(C)c1)oc1ccccc12`, the survival is 49% (inactive).

On to `O=C(CSc1nc2cc(C(=O)NC3CCCC3)ccc2c(=O)n1CC1CCCO1)c1cccc(Cl)c1` (centres undefined), for which the survival was 20% (active).

As for `COc1ccc(NC(=O)c2c(NC(=O)c3ccc(Br)cc3)sc3c2CCCC3)cc1`, the survival was 169% (inactive).

As for `CCCN(CCC)CCNC(=O)C1CCN(c2nc3ccc(CC)cc3s2)CC1`, the survival was 43% (active).

Consider `Fc1ccc(CNc2cc(-c3ccccc3)nc3nncn23)cc1`, for which the survival was 17% (active).

As to `Cc1oc2cc3oc(=O)c(CC(=O)NCc4ccccc4)c(C)c3cc2c1C`, the survival is 73% (inactive).

Take `Cc1ccc(C)c(NC(=O)CSc2nc3ccccc3nc2N2CCOCC2)c1`: the survival was 85% (inactive).

As for `CC(C)Cc1nn2c(=O)cc(COC(=O)c3cccc(NS(C)(=O)=O)c3)nc2s1`, the survival is 82% (inactive).

`CCOc1cc2sc(N3CCC(C(=O)Nc4ccc(C)cc4C)CC3)nc2cc1Br`: the survival is 71% (inactive).

As for `COc1ccc(C2CC(=O)N(CC(=O)Nc3cc(C)ccc3C)c3ccccc3S2)cc1` (centres undefined), the survival is 79% (inactive).

Consider `O=C(Nc1c2c(nn1-c1ccc(Cl)cc1)CS(=O)(=O)C2)c1cccc(F)c1`, for which the survival was 55% (inactive).

In the case of `CCOc1ccccc1NC(=O)COC(=O)CC(C)(C)CC1=NS(=O)(=O)c2ccccc2N1`, the survival is 79% (inactive).

Regarding `Cc1ccc(-c2csc(-c3nc(-c4ccc(Br)s4)cs3)n2)cc1`, the survival was 82% (inactive).

For `CC(C)NC(=O)CSc1nc2ccccc2n1CC(=O)NC(C)C`, the survival was 96% (inactive).

On to `CC(C)C(=O)Nc1cccc(-c2nc3ccccc3o2)c1`, for which the survival is 112% (inactive).

With `CCC(=O)c1cc2c(cc1NC(=O)c1ccccc1F)OCCO2`, the survival was 68% (inactive).

On to `COc1ccc(NC(=O)c2c(C)oc3ccc(O)c(CN4CCCC(C)C4)c23)cc1` (centres undefined), for which the survival was 87% (inactive).

As to `Clc1cc2c(cc1C=Nc1ccc(N3CCOCC3)cc1)OCO2`, the survival was 83% (inactive).

For the molecule `OC1(C#Cc2ccccc2)CCCCC1`, the survival was 104% (inactive).

For the molecule `Cc1ccccc1NC(=O)Cn1c(=O)n(CCCCCC(=O)NCc2ccc3c(c2)OCO3)c(=O)c2sccc21`, the survival was 84% (inactive).

Regarding `O=C(CC(c1cccs1)N1Cc2ccccc2C1=O)Nc1ccc(Cl)cc1` (centres undefined), the survival is 131% (inactive).

As to `COCCNc1c(-c2ccccc2)nc2cc(C)ccn12`, the survival was 69% (inactive).

On to `COc1ccc(Br)c(C(=O)Nc2cc3c(cc2N2CCOCC2)n(C)c(=O)n3C)c1`, for which the survival is 82% (inactive).

As to `CCOc1ccc(NC(=O)CSC2=Nc3ccccc3C3=NC(CC(=O)NCc4ccco4)C(=O)N23)cc1` (centres undefined), the survival is 69% (inactive).

As for `COC(=O)c1cc2sccc2n1Cc1ccccc1`, the survival is 35% (active).

As to `O=C(Nc1nc2n(n1)C(c1ccc(F)cc1)C=C(c1ccccc1)N2)c1cccc([N+](=O)[O-])c1` (centres undefined), the survival was 99% (inactive).

As to `COc1ccc(CNC(=O)c2cc3c(=O)n4cccc(C)c4nc3s2)cc1`, the survival was 68% (inactive).

In the case of `CCSc1nc2sc3c(c2c(=O)n1-c1ccc(C)cc1)CCCC3`, the survival is 0% (active).

For the molecule `CCc1ccc(CNC(=O)CCSCc2ccccc2F)cc1`, the survival was 96% (inactive).

Consider `Cc1ccc(NS(=O)(=O)c2ccc3c(c2)n(C)c(=O)n3C)cc1C`, for which the survival is 67% (inactive).

`Cc1cccc(OCCCCn2c(C3CC(=O)N(c4ccccc4Cl)C3)nc3ccccc32)c1` (centres undefined): the survival was 10% (active).
